G9a block: qHTS Assay for Inhibitors of Histone Lysine Methyltransferase G9a; 350,000 compounds, 8.8% hits; G9a H3K9 monomethylation, AlphaScreen, 2 h; Potency, µM (top dose mostly 102 µM), for the others: at the top dose activity, negative = inhibition, most hits filed as inhibitors; further: potency means the concentration at half of the fitted maximal effect; on the % scale 0 is the no-effect control and ±100 the full control effect; nearly all actives have a fitted effect of over 75% in size
Target sequence (Q96KQ7 913-1193 limits assumed): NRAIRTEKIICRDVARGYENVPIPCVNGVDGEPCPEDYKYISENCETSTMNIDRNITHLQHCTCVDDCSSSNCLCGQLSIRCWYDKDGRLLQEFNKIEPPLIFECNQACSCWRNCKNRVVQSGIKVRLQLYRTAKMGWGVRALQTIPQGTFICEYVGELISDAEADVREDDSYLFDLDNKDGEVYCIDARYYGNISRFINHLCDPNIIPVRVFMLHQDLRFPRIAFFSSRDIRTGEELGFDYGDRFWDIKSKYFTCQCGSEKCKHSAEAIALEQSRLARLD
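Enzyme 20 nM + cpd, 15 min RT; add b-H3K9 pep 500 nM / SAM 20 uM; 2 h RT; anti-H3K9me1 Ab 0.5 ug/mL + SA donor / anti-rabbit acceptor beads 20 ug/mL each, 10 min; AlphaScreen read.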
PLK1 PBD block: qHTS for Inhibitors of PLK1-PDB (polo-like kinase 1 - polo-box domain): Primary Screen. Serine/threonine-protein kinase PLK1 (Homo sapiens), P53350. Plk1 PBD binding of FITC phosphopeptide, fluorescence polarization. Potency, µM, inactives show max response, negative = inhibition, hits mostly inhibitors. 360,000 compounds, 2.8% hits. AID 720504, 2013; further: potency means the concentration at half of the fitted maximal effect; series mostly up to about 57 µM; on the % scale 0 is the no-effect control and ±100 the full control effect; nearly all actives have a fitted effect of over 65% in size
HP1b binding inh: HTS for Inhibitors of HP1-beta Chromodomain Interactions with Methylated Histone Tails; AID 540317, 2011; 390,000 compounds, 0.56% hits; Potency, µM (series often up to 114 µM), without a hit: at the highest dose activity change, negative = inhibition, most hits filed as inhibitors; AlphaScreen HP1-beta / biotin-H3K9me3 peptide binding; Chromobox protein homolog 1 (Homo sapiens), P83916; further: potency means the concentration at half of the fitted maximal effect; nearly all actives have a fitted effect of over 70% in size
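Compound inhibition of the preformed complex between 50 nM HP1-beta and 50 nM biotinylated H3K9me3 peptide was read by AlphaScreen. Buffer was PBS pH 7.4 with 0.01% Tween-20. Incubations ran 30 min at room temperature, with 10 ug/mL donor/acceptor beads.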
PI5P4Ka inh: qHTS for Inhibitors of phosphatidylinositol 5-phosphate 4-kinase (PI5P4K); Phosphatidylinositol 5-phosphate 4-kinase type-2 alpha (Homo sapiens), P48426; PI5P4Kalpha enzyme, ADP-Glo luminescence, 60 min; hits give low values; max response, %; 330,000 compounds, 1.2% hits; AID 652105, 2013; active means max response of -50% or lower; inconclusive means between -30% and -50%; inactive means -30% or higher; further: value at the top dose of about 77 µM; on the % scale 0 is the no-effect control and ±100 the full control effect
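Enzyme plus substrate dispensed, test compounds pinned in, then ATP (5 microM final) added. After 60 min at RT, ADP-Glo reagent 1 for 45 min and reagent 2 for 30 min preceded luminescence imaging.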
JMJD2A Tudor: qHTS Assay for Inhibitors of JMJD2A-Tudor Domain. Lysine-specific demethylase 4A (Homo sapiens), O75164. AlphaScreen JMJD2A-Tudor / H3K4me3 peptide binding. Potency, µM (doses to about 114 µM), inactives show at the highest dose activity change, negative = inhibition, hits mostly inhibitors. 390,000 compounds, 4.4% hits; further: potency means the concentration at half of the fitted maximal effect; on the % scale 0 is the no-effect control and ±100 the full control effect; nearly all actives have a fitted effect of over 50% in size
BAZ2B block: qHTS Assay for Inhibitors of BAZ2B. Potency, µM (doses to about 114 µM), for inactives: at the highest dose activity change, negative = inhibition, usual class: inhibitors. Bromodomain adjacent to zinc finger domain protein 2B (Homo sapiens), Q9UIF8. AID 504333, 2011. AlphaScreen BAZ2B-H3K14Ac peptide displacement. 360,000 compounds, 4.4% hits; further: potency means the concentration at half of the fitted maximal effect; on the % scale 0 is the no-effect control and ±100 the full control effect; nearly all actives have a fitted effect of over 60% in size
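AlphaScreen luminescence quantifies BAZ2B engagement of H3K14Ac peptide; the protein and biotinylated peptide are both at 50 nM final, buffer PBS pH 7.4 with 0.01% Tween-20, all steps at room temperature.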
* = called active by the depositor; ? = inconclusive; . = no result shown; [ ] = dose if it differs, or a comment. Sampled rows, rich in hits. Any-hit rate of the full collection: about 12%. Unless noted, the call rests on the fitted dose curve; in most records, active means well fitted curve in the direction sought with a large enough effect; inconclusive means small, poorly fitted or top-dose-only effect, or another doubt; inactive means no such curve, though single readings can be large; an effect the other way counts as inactive or inconclusive.

SMILES	G9a block	PLK1 PBD block	HP1b binding inh	PI5P4Ka inh	JMJD2A Tudor	BAZ2B block
Cc1ccc([C@H]2C(C(=O)O)=C[C@@H](CC3CCCC3)N2S(=O)(=O)c2ccc(C)cc2)cc1	.	-25.0%	38.6%	-3.7	-20.5%	.
CCOC(=O)c1c(C)n(-c2ccc(C)cc2)c2ccc(O)c(CN(C)C)c12	44.7µM*	-4.9%	-8.1%	-0.5	?	?
COc1cc(NC(=S)NC2CC(C)(C)NC(C)(C)C2)cc(OC)c1	24.2%[12.7 µM]	-22.5%	25.9%	4.0	1.0%	-8.0%
O=c1oc(-c2cccc([N+](=O)[O-])c2)nc2ccccc12	44.7µM*	?	-11.7%	-10.9	-19.3%	-34.8%
Cn1c(C2CCCN2C(=O)OC(C)(C)C)n[nH]c1=S (stereo not drawn)	22.4µM*	-9.9%	6.7%	-6.2	44.7µM*	-6.7%
CCn1c(=O)cc(SCC(=O)N2CCN(C(=O)c3ccco3)CC2)c2ccccc21	-38.5%	-5.0%	28.0%	.	-8.2%	-9.7%
Cn1c(=O)c(C(=O)CN2CCCc3ccccc32)c(N)n(Cc2ccccc2)c1=O	?	-14.9%	1.4%	-15.5	?	-61.0%
C=CCN1C(=O)/C(=c2\sc3nc(=O)c(Cc4ccccc4)nn3c2=O)c2ccccc21	.	13.4µM*	?	?	56.2µM*	?

Bioassay records as filed in PubChem BioAssay.
